Assay results reported in the supplement of paper PMC12350171.
Structures can show the parent of a compound that is named as a salt.

Key:
Settings in all cases: 20 µM
[1] = test system: Haemophilus parainfluenzae; assay: growth AUC normalised to DMSO control (fraction of control); higher = less growth inhibition, active = hit call of the paper
Summary of the method: (§1)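 Pathogens were passaged twice under anaerobic conditions, then inoculated into pre-reduced mGAM plates at a starting OD578 of 0.01, with compound at 20 μM and 1% DMSO, and sealed with breathable membranes. For Haemophilus parainfluenzae, the medium was supplemented with hemin and NAD. OD578 was read every hour for 24 h in three biological replicates. Growth-curve AUC was calculated by the trapezoidal rule up to the exponential-to-stationary transition and normalised to DMSO controls on the same plate.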

[2] = test system: Salmonella enterica typhimurium; assay: as above
Summary of the method: as §1

[3] = test system: Shigella flexneri; assay: as above
Summary of the method: as §1

[4] = test system: Vibrio cholerae; assay: as above
Summary of the method: as §1

[5] = test system: Yersinia pseudotuberculosis; assay: as above
Summary of the method: as §1

[6] = test system: P. vulgatus RND KO; assay: growth AUC normalised to DMSO control (median) (fraction of control); higher = less growth inhibition, active = hit call of the paper
Summary of the method: (§2)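 Strains were passaged twice overnight without oxygen, then grown in mGAM in 96-well plates with each approved-drug library compound at 20 μM and 1% DMSO, starting at OD578 0.01. OD578 was read hourly for 24 h inside an anaerobic incubator. Curves were truncated at entry into stationary phase, and the trapezoidal-rule area under the curve was normalised to same-plate vehicle wells. The value is the median across three biological replicates.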

[7] = test system: P. vulgatus WT; assay: as above
Summary of the method: as §2

[8] = test system: S. enterica typhimurium WT; assay: as above
Summary of the method: as §2

[9] = test system: S. enterica typhimurium tolC KO; assay: as above
Summary of the method: as §2

Measured: growth AUC normalised to DMSO control
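Throughout, for growth AUC normalised to DMSO control (median): active when median AUC fell below 0.1.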

CCCN1C[C@H](CSC)C[C@@H]2c3cccc4[nH]cc(c34)C[C@H]21 [Pergolide mesylate]
inactive: [1] 1 | [2] 0.998 | [3] 0.959 | [4] 0.956 | [5] 1.01 | [6] 0.986 | [7] 0.956 | [8] 0.995 | [9] 0.974

O=C(CCCN1CCC(n2c(=O)[nH]c3ccccc32)CC1)c1ccc(F)cc1 [Benperidol]
inactive: [1] 1.03 | [2] 0.981 | [3] 0.998 | [4] 0.998 | [5] 0.975 | [6] 1.01 | [7] 1.02 | [8] 0.993 | [9] 0.956

C#C[C@]1(O)CC[C@H]2[C@@H]3CCC4=CC(=O)CCC4=C3C=C[C@@]21CC [Gestrinone]
inactive: [1] 1.03 | [2] 0.989 | [3] 1.03 | [4] 1.01 | [5] 1.01 | [6] 1.01 | [7] 1.07 | [8] 1.01 | [9] 0.986

CCC1(c2ccc(N)cc2)CCC(=O)NC1=O (stereo unspecified) [Glutethimide, para-amino]
inactive: [1] 1.04 | [2] 1.01 | [3] 1 | [4] 1.04 | [5] 0.988 | [6] 1.02 | [7] 1.04 | [8] 1.02 | [9] 0.993

C[C@@H]1CN([C@H]2CC[C@](C#N)(c3ccc(F)cc3)CC2)CC[C@]1(C(=O)O)c1ccccc1 [Levocabastine hydrochloride]
active: [4] 0.239
inactive: [1] 1.02 | [2] 1 | [3] 1.02 | [5] 0.997 | [6] 0.989 | [7] 1.05 | [8] 0.997 | [9] 1.01

COc1ccc(CN2CCNCC2)c(OC)c1OC [Trimetazidine dihydrochloride]
inactive: [1] 1.02 | [2] 0.989 | [3] 1.03 | [4] 1.02 | [5] 1.01 | [6] 1.01 | [7] 1.01 | [8] 0.997 | [9] 0.994

NCC1(CC(=O)O)CCCCC1 [Gabapentin]
inactive: [1] 0.891 | [2] 1.01 | [3] 1.05 | [4] 1.03 | [5] 1.01 | [6] 1.04 | [7] 1.04 | [8] 1.01 | [9] 1.01

O=c1c2ccccc2[se]n1-c1ccccc1 [Ebselen]
inactive: [1] 0.874 | [2] 0.987 | [3] 1.03 | [4] 0.999 | [5] 0.974 | [6] 1.04 | [7] 1.02 | [8] 1.02 | [9] 0.971

CC(=O)OCC(=O)[C@H]1CC[C@H]2[C@@H]3CC[C@H]4C[C@H](O)CC[C@]4(C)[C@H]3C(=O)C[C@]12C [Alfadolone acetate]
inactive: [1] 1.26 | [2] 1.01 | [3] 0.99 | [4] 0.987 | [5] 0.992 | [6] 1.04 | [7] 1.05 | [8] 1.01 | [9] 0.941
